Data on twelve compounds can be found in PubChem BioAssay (NCATS).

Records with an inconclusive call do not appear. Values without a mark were called inactive. Active and inactive are the calls of the source. The call rests on the fitted dose curve; in most records, active means well fitted curve in the direction sought with a large enough effect; inconclusive means small, poorly fitted or top-dose-only effect, or another doubt; inactive means no such curve, though single readings can be large; an effect the other way counts as inactive or inconclusive.

For test [1], the system named is CRL-7250. Nature of the test: Cytotoxic Profiling of Annotated Libraries Using Quantitative High-Throughput Screening (AID 1296008). Further: nearly all actives have a fitted effect of over 60% in size. Further: potency means the concentration at half of the fitted maximal effect. On max response: on the % scale 0 is the no-effect control and ±100 the full control effect. The note with it: Five cell lines viability, CellTiter-Glo ATP luminescence, 48-72 h; max response: hits give low values. The method in brief:
(§1)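 Cells exposed to compounds for 48 or 72 hr at 37 degrees Celsius. Viability read as ATP-coupled luminescence with CellTiter-Glo after 10 min at room temperature.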
On the technique in general: In ATP-based viability assays light output follows the ATP content of the culture.

For another test, the system named is HEK293. The description is as above. The note with it: Five cell lines viability, CellTiter-Glo ATP luminescence, 48-72 h; max response: hits give low values. The method in brief: as §1
Test [2] concerns HaCat. The description is as above. The settings on record: Five cell lines viability, CellTiter-Glo ATP luminescence, 48-72 h; max response: hits give low values. A digest of the protocol:
as §1

A further test concerns KB-3-1. The description is as above. The note with it: Five cell lines viability, CellTiter-Glo ATP luminescence, 48-72 h; max response: hits give low values. The method in brief:
as §1

Test [3] relates to NIH3T3. The description is as above. The settings on record: Five cell lines viability, CellTiter-Glo ATP luminescence, 48-72 h; max response: hits give low values. The method in brief: as §1
In test [4] the test system is HACAT. Description: qHTS assay to identify novel small-molecules to repurpose for Merkel cell carcinoma treatment (AID 1296009). Further: nearly all actives have a fitted effect of over 60% in size. The settings on record: MCC and control cell lines, CellTiter-Glo viability, 72 h; at 44.8 µM (top of the series) unless noted. The method in brief: (§2)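 Cells were treated for 72 hr at 37 degree celsius with compounds in 8- or 11-point dose response. Viability was read by CellTiter-Glo luminescence, normalized to no-cell (cytotoxicity) and DMSO controls.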
For orientation: In qHTS, concentration-response curves come from the screen itself.

The next test relates to HEK293T. The test is described as above. The settings on record: MCC and control cell lines, CellTiter-Glo viability, 72 h; at 44.8 µM (top of the series) unless noted. A digest of the protocol:
as §2

Another test has as its system C33A. Nature of the test: Primary qHTS to identify gynecologic anti-cancer compounds using libraries of approved drugs and bioactive compounds (AID 1345084). Further: nearly all actives have a fitted effect of over 55% in size. Further: potency means the concentration at half of the fitted maximal effect. On activity change, negative = cytotoxicity: on the % scale 0 is the no-effect control and ±100 the full control effect. The settings on record: Gynecologic cancer cell panel viability, ATPlite luminescence, 48 h; series mostly up to 57.5 µM. A digest of the protocol:
(§3)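 Cell viability after 48 h drug treatment, ATPlite luminescence readout; five doses.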

A further test concerns CASKI. Described as above. The settings on record: Gynecologic cancer cell panel viability, ATPlite luminescence, 48 h; series mostly up to 57.5 µM. The method in brief:
as §3

The next test has as its system Es-2. The description is as above. The settings on record: Gynecologic cancer cell panel viability, ATPlite luminescence, 48 h; series mostly up to 57.5 µM. A digest of the protocol: as §3
A further test relates to HeLa. The test is described as above. The settings on record: Gynecologic cancer cell panel viability, ATPlite luminescence, 48 h; series mostly up to 57.5 µM. The method in brief: as §3
For test [5], the system named is NIH3T3. Description: qHTS assay to identify novel small-molecules to repurpose for Merkel cell carcinoma treatment (AID 1296009). Further: nearly all actives have a fitted effect of over 60% in size. The settings on record: MCC and control cell lines, CellTiter-Glo viability, 72 h; at 44.8 µM (top of the series) unless noted. A digest of the protocol: as §2
For another test, the system named is CAOV3. Description: Primary qHTS to identify gynecologic anti-cancer compounds using libraries of approved drugs and bioactive compounds (AID 1345084). Further: nearly all actives have a fitted effect of over 55% in size. Further: potency means the concentration at half of the fitted maximal effect. On activity change, negative = cytotoxicity: on the % scale 0 is the no-effect control and ±100 the full control effect. The settings on record: Gynecologic cancer cell panel viability, ATPlite luminescence, 48 h; series mostly up to 57.5 µM. The method in brief: as §3
Test [6] relates to CRL-7250. Description: qHTS assay to identify novel small-molecules to repurpose for Merkel cell carcinoma treatment (AID 1296009). Further: nearly all actives have a fitted effect of over 60% in size. The note with it: MCC and control cell lines, CellTiter-Glo viability, 72 h; at 44.8 µM (top of the series) unless noted. The method in brief: as §2

As to `CCCCCCn1c(=O)c(C(=O)Nc2ccc(C(=O)OCCC)cc2)c(O)c2ccccc21`, the max response was 0.836% in the test on CRL-7250 [1] and 4.2% with NIH3T3 [3]. The call in the test on HEK293, with HaCat [2] and in the test with KB-3-1 was inactive. For the same compound, the outcome in the test on HACAT [4] and in the test with HEK293T was “inactive [at 9.27 µM]” in each case. Moreover, the activity change, negative = cytotoxicity is -0.0211% [at 11.6 µM] with C33A, 4.2% [at 11.6 µM] in the test on CASKI, 9.25% [at 11.6 µM] with Es-2 and 18.5% [at 11.6 µM] in the test on HeLa.
For `Cc1c(Cl)cccc1S(=O)(=O)Nc1nc(CC(=O)N2CCN(C)CC2)cs1`, the max response in the test with CRL-7250 [1] was 0.391%; in the test on HEK293 it was -10.3%. The call in the test on HaCat [2], in the test with KB-3-1, in the test with NIH3T3 [3] and with HACAT [4] was inactive. In addition, the Potency result in the test on C33A, in the test on CASKI, in the test on Es-2 and in the test with HeLa was “inactive” throughout.
`COC1CC(O[C@H]2CC[C@@]3(C)C(=CCC4C3C(O)[C@@H](O)[C@]3(C)[C@@H](C(C)=O)CC[C@]43O)C2)OC(C)C1OC1CC(OC)C(OC2OC(C)C(O)C(O)C2O)C(C)O1` (stereo not given in full): in the test with CRL-7250 [1], the max response is -8.18%. Also, the call with HEK293, with HaCat [2], in the test with KB-3-1 and with NIH3T3 [3] was inactive. Besides, the outcome in the test with HACAT [4], in the test on HEK293T and in the test on NIH3T3 [5] was “inactive [at 9.27 µM]” throughout. Besides, the activity change, negative = cytotoxicity in the test on C33A is -3.17% [at 11.6 µM]; in the test on CASKI, -11.2% [at 11.6 µM]; with Es-2, -3.8% [at 11.6 µM]; in the test on HeLa, -11.4% [at 11.6 µM].
For `CN1[C@H]2C[C@H](OC(=O)[C@H](CO)c3ccccc3)C[C@@H]1[C@@H](O)C2`, the max response with CRL-7250 [1] was -1.08%; with KB-3-1 it was 1.1%. In addition, the compound was classed as inactive with HEK293, in the test with HaCat [2], in the test on NIH3T3 [3], in the test on HACAT [4], with HEK293T and in the test on NIH3T3 [5]. In addition, the Potency entry in the test on C33A, in the test on CAOV3, with CASKI, with Es-2 and with HeLa was “inactive” throughout.
With `CC(=O)OC1CC(O)C2(C)C(CC(OC(C)=O)C3(C)C2CCC2(C)C(c4ccoc4)C(=O)C4OC423)C1(C)C` (stereo not given), the max response in the test with CRL-7250 [1] was -9.87%; in the test on HaCat [2], -22.5%; in the test with KB-3-1, 8.18%; in the test on NIH3T3 [3] it was -1.6%. The compound was classed as inactive with HEK293. Also, in the test on HEK293T, the outcome was “inactive [at 17.4 µM]”. Further, the Potency entry in the test with C33A, with CAOV3, in the test on CASKI, in the test on Es-2 and in the test with HeLa was “inactive” in each case.
With `C[C@]12CC[C@H]3[C@@H]([C@H](O)CC4=CC(=O)CC[C@@]43C)[C@@H]1CC[C@@H]2O`, the outcome in the test on CRL-7250 [1], in the test on NIH3T3 [3], in the test with CRL-7250 [6] and in the test with NIH3T3 [5] was inactive. Moreover, the values for the max response in the test with HEK293, in the test on HaCat [2] and with KB-3-1 were -7.8%, -25.7% and 5.15%, respectively. The Potency result in the test on C33A, with CASKI, in the test with Es-2 and in the test with HeLa was “inactive” each time.
In the case of `C=C(C)[C@H]1O[C@H]2CC[C@@]3(C)[C@@](O)(CC[C@H]4[C@@H]5OC(C)(C)[C@H]6C[C@@H]7C(=C)Cc8c(Cl)cc9[nH]c(c5c9c8[C@@]76O)[C@@]43C)[C@]23O[C@@H]3[C@H]1O`, the figures for the max response in the test with CRL-7250 [1], with HaCat [2] and in the test with NIH3T3 [3] were -5.7%, 4.01% and -2.87%, respectively. Moreover, the call with HEK293 and in the test with KB-3-1 was inactive. For the same compound, the outcome in the test on HEK293T was “inactive [at 17.4 µM]”. In addition, the Potency entry with C33A, with CASKI, in the test on Es-2 and with HeLa was “inactive” each time.
On to `C1=C2CCCN[C@H]2[C@@H]2C[C@H]1[C@H]1CCCCN1C2`, for which the result with CRL-7250 [1], in the test with KB-3-1, with NIH3T3 [3] and in the test on CRL-7250 [6] was inactive. In addition, the max response in the test with HEK293 is -4.85%; with HaCat [2] it was -5.08%. Besides, the Potency result in the test on C33A, in the test on CASKI, in the test on Es-2 and with HeLa was “inactive” in each case.
With `CC1=C2C[C@H]3[C@@H](CC=C4C[C@@H](O)CC[C@@]43C)[C@@H]2CC[C@]12O[C@@H]1C[C@H](C)CN[C@H]1[C@H]2C`, the results for the max response in the test on CRL-7250 [1], in the test with HaCat [2] and with KB-3-1 were 0.632%, 3.98% and 1.29%, respectively. In addition, the outcome with HEK293, with NIH3T3 [3] and with HEK293T was inactive. Besides, the Potency entry in the test on C33A, with CASKI, in the test with Es-2 and in the test with HeLa was “inactive” in each case.
For `COC1C(O)C(OC2CCC3(C=O)C(CCC4C3CCC3(C)C(C5=CC(=O)OC5)CCC43O)C2)OC(C)C1OC1OC(CO)C(O)C(O)C1O` (stereo not given), the Potency is 172 nM (active) in the test with CRL-7250 [1]; 243 nM (active) with HEK293; 1720 nM (active) in the test with HaCat [2]; 485 nM (active) in the test with KB-3-1; 501 nM (active) in the test on C33A; 2000 nM (active) in the test with CAOV3. In addition, the Potency is 891 nM (active) in the test on Es-2 and 1260 nM (active) in the test with HeLa. The compound was called inactive in the test on NIH3T3 [3]. Besides, in the test on NIH3T3 [5], the outcome was “inactive [at 17.4 µM]”.
As to `CC1=CC2/C=C(\C)CCC(O)C3OC(C)(C)OC3CC(=O)OC23C(=O)NC(CC(C)C)C3C1C` (stereo not given), the results for the max response with CRL-7250 [1] and in the test with HEK293 were 0.49% and 2.48%, respectively. For the same compound, the result in the test with HaCat [2], in the test on KB-3-1 and with NIH3T3 [3] was inactive. Besides, the outcome in the test on HACAT [4] was “inactive [at 17.4 µM]”. The Potency result in the test on C33A, with CAOV3, in the test on CASKI, in the test with Es-2 and with HeLa was “inactive” throughout.
With `COC(=O)C12C(=O)C(C)(O)C(=O)C1(C)C(C)=CC1C34CCC(OC3=O)C(C)(CO)C4CCC12C` (stereo not given), the outcome with CRL-7250 [1], in the test with KB-3-1 and in the test on NIH3T3 [3] was inactive. The max response was 4.01% in the test with HEK293 and 0.667% with HaCat [2]. For the same compound, the outcome with CRL-7250 [6] and in the test on NIH3T3 [5] was “inactive [at 17.4 µM]” throughout. Also, the Potency entry in the test on C33A, in the test with CASKI, in the test with Es-2 and in the test with HeLa was “inactive” in each case.
